Screens as filed in PubChem BioAssay.
FBA Mtb inh – Mtb FBA enzyme inhibitors, primary screen, biochemical, fluorescence, strain H37Rv | purified M. tuberculosis FBA, fluorescence read-out | actives 2.3% (n = 360,000) | Fructose-bisphosphate aldolase (Mycobacterium tuberculosis (strain ATCC 25618 / H37Rv)), … | inhibition, % at 1 µM; in the data active = inhibition above about 27%;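 also: 0% = vehicle and 100% = reference inhibitor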
BoNT F protease – BoNT/F light chain protease inhibitors, primary screen, biochemical, flow cytometry, MLPCN library; Multiplex microsphere protease cleavage assay; inhibition, % at 10 µM; actives 0.22% (n = 360,000); in the data active = inhibition above about 35%, passing the limit was not always enough; inconclusive = no clear call, values can overlap the other calls; also: plate controls were buffer without enzyme for full effect and enzyme alone for no effect
Anthrax LF inh2 – Bacillus anthracis LF protease inhibitors, primary screen, biochemical, multiplex microsphere, MLPCN library | Lethal factor (Bacillus anthracis), P15917 | multiplex microsphere protease cleavage assay | inhibition, % at 10 µM | actives 0.12% (n = 360,000); also: plate controls were buffer without enzyme for full effect and enzyme alone for no effect
Bead autofluor – compound fluorescence in toxin protease inhibitor counterscreen. compound autofluorescence counterscreen, microsphere flow cytometry; active compounds read high. fluorescence intensity (no concentration beside the values). actives 3.1% (n = 360,000). AID 624483; in the data active = fluorescence intensity above about 16000; inconclusive = no clear call, values can overlap the other calls
GDH-TPI inh – GDH-TPI coupling enzyme inhibitors, primary screen, artefact control for M. tuberculosis FBA inhibitor project, biochemical, absorbance, full deck; GDH-TPI coupled enzyme counterscreen, NADH absorbance; inhibition, % at 4.8 µM; actives 1.2% (n = 360,000); in the data active = inhibition above about 30%;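 also: 0% = DMSO wells and 100% = wells lacking the enzyme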
BoNT-A LC inh2 – BoNT/A light chain protease inhibitors, primary screen, biochemical, flow cytometry, MLPCN library. AID 588499, 2011. inhibition, % at 10 µM. actives 0.17% (n = 360,000). multiplex microsphere protease substrate cleavage. Botulinum neurotoxin type A light chain protease (Clostridium botulinum A str. ATCC 3502); also: plate controls were buffer without enzyme for full effect and enzyme alone for no effect
Active calls of the source: *. Only some compounds are listed: those with a hit (about 6.6% of all), similar ones and a draw of the others. Rule as the data show it, unless noted: active = inhibition above about 30%; inconclusive = no clear call, values can overlap the other calls; inactive = below that.

What do the screens show for `COc1ccc(OC)c(-c2cc(C(=O)Nc3c(C)n(C)n(-c4ccccc4)c3=O)no2)c1`?
FBA Mtb inh: 0; BoNT F protease: -4; Anthrax LF inh2: -5; Bead autofluor: 16603*; GDH-TPI inh: 29; BoNT-A LC inh2: -1

What do the screens show for `COC(=O)c1ccc(NC(=O)c2sc3nc(-c4ccccc4)cn3c2C)cc1`?
FBA Mtb inh: -2; BoNT F protease: -1; Anthrax LF inh2: -2; Bead autofluor: 21396*; GDH-TPI inh: -8; BoNT-A LC inh2: -1

How did COc1ccc(/C=N/NC(=O)c2cccnc2)cc1COc1ccc(NC(C)=O)cc1 do in these assays?
FBA Mtb inh: -8; GDH-TPI inh: 31*

How did Cc1[nH]n(-c2cccc3ccccc23)c(=O)c1C=Nc1ccc2[nH]c(=O)[nH]c2c1 do in these assays?
FBA Mtb inh: 0; BoNT F protease: -8; Anthrax LF inh2: -2; Bead autofluor: 2721; GDH-TPI inh: 35*; BoNT-A LC inh2: 0

Results for Cc1nn(-c2ccccc2)c(C)c1N ?
FBA Mtb inh: 0; BoNT F protease: -1; Anthrax LF inh2: -2; Bead autofluor: 4343; GDH-TPI inh: -8; BoNT-A LC inh2: -1

What do the screens show for `CCCN(CCC)CCNC(=O)C1CCN(Cc2nc(-c3ccc(Cl)cc3)oc2C)CC1`?
FBA Mtb inh: -1; BoNT F protease: 2; Anthrax LF inh2: 1; Bead autofluor: 15924; GDH-TPI inh: 8; BoNT-A LC inh2: 1

What do the screens show for `CSc1ccc(CN(C)CC(=O)Nc2c(F)cccc2F)cc1`?
FBA Mtb inh: -3; BoNT F protease: 1; Anthrax LF inh2: 3; Bead autofluor: 3335; GDH-TPI inh: -1; BoNT-A LC inh2: -1

How did O=C(NCc1ccc2c(c1)OCO2)C1CCCCC1 do in these assays?
FBA Mtb inh: -1; BoNT F protease: inconclusive; Anthrax LF inh2: -8; Bead autofluor: 4298; GDH-TPI inh: -11; BoNT-A LC inh2: -2

How did O=C(CN1CCN(c2ccccc2F)CC1)NCc1ccccc1 do in these assays?
FBA Mtb inh: 0; BoNT F protease: 14; Anthrax LF inh2: -11; Bead autofluor: 3812; GDH-TPI inh: 1; BoNT-A LC inh2: 1

What do the screens show for `Cc1cc(C)c2c(n1)nn1c(NCCCN(C)C)cc(C)nc21`?
FBA Mtb inh: active; BoNT F protease: -7; Anthrax LF inh2: -6; Bead autofluor: 5562; GDH-TPI inh: 5; BoNT-A LC inh2: 0

What do the screens show for `CC(=O)c1ccc(S(=O)(=O)N(C)CC(=O)NCc2ccco2)cc1`?
FBA Mtb inh: 2; BoNT F protease: 7; Anthrax LF inh2: 2; Bead autofluor: 3825; GDH-TPI inh: 4; BoNT-A LC inh2: 2

How did O=C(NC1CCN(Cc2ccc(Cl)cc2)CC1)c1cn(-c2ccccc2)nc1-c1cccnc1 do in these assays?
FBA Mtb inh: 1; BoNT F protease: 7; Anthrax LF inh2: -9; Bead autofluor: 21980*; GDH-TPI inh: 6; BoNT-A LC inh2: 0

How did O=C(Nc1ncccc1O)C1CCN(S(=O)(=O)c2ccc3ccccc3c2)CC1 do in these assays?
FBA Mtb inh: 0; BoNT F protease: -6; Anthrax LF inh2: -3; Bead autofluor: inconclusive; GDH-TPI inh: -6; BoNT-A LC inh2: 1

What do the screens show for `CC(OC(=O)C1CCCO1)C(=O)NC1CCCC1` (stereo unspecified)?
FBA Mtb inh: 1; BoNT F protease: -2; Anthrax LF inh2: 0; Bead autofluor: 19071*; GDH-TPI inh: 4; BoNT-A LC inh2: 1

Results for O=C(O)CC/C(=N\Nc1ccc([N+](=O)[O-])cc1S(=O)(=O)N1CCOCC1)c1cccs1 ?
FBA Mtb inh: -9; BoNT F protease: -8; Anthrax LF inh2: -5; Bead autofluor: 5186; GDH-TPI inh: 14; BoNT-A LC inh2: 0

How did Cc1ccccc1S(=O)(=O)Cc1ccc(C(=O)NCCCN2CCN(C)CC2)o1 do in these assays?
FBA Mtb inh: 2; BoNT F protease: -4; Anthrax LF inh2: -5; Bead autofluor: 22715*; GDH-TPI inh: 5; BoNT-A LC inh2: -2

How did COc1ccc(NC2CCCN(C(=O)C3(C)CCCCC3)C2)cc1OC (stereo unspecified) do in these assays?
FBA Mtb inh: 2; BoNT F protease: 7; Anthrax LF inh2: 1; Bead autofluor: 5868; GDH-TPI inh: 13; BoNT-A LC inh2: 0

What do the screens show for `CC(=O)O[C@@H](Cc1ccc(O)cc1)C(=O)CC(C)C`?
BoNT F protease: 2; Anthrax LF inh2: -5; Bead autofluor: 5791; BoNT-A LC inh2: 1

What do the screens show for `CCCCN(CC)C(=O)C1CCC(CNS(=O)(=O)c2cccc3nsnc23)CC1` (stereo unspecified)?
FBA Mtb inh: 1; BoNT F protease: 2; Anthrax LF inh2: 1; Bead autofluor: 4226; GDH-TPI inh: 4; BoNT-A LC inh2: 1

How did Cc1c(OCC(=O)NCC(O)c2ccccc2)ccc2c3c(c(=O)oc12)CCC3 (stereo unspecified) do in these assays?
FBA Mtb inh: 15; BoNT F protease: 0; Anthrax LF inh2: 2; Bead autofluor: 5876; GDH-TPI inh: 7; BoNT-A LC inh2: 1

What do the screens show for `Cc1ccc(SCCNC(=O)CN(c2ccc3c(c2)OCO3)S(C)(=O)=O)cc1`?
FBA Mtb inh: 0; BoNT F protease: -2; Anthrax LF inh2: -3; Bead autofluor: 2144; GDH-TPI inh: 3; BoNT-A LC inh2: -1

Results for CCc1ccc(C=NC23CN4CN(CN(C4)C2)C3)s1 ?
FBA Mtb inh: 1; BoNT F protease: -7; Anthrax LF inh2: -1; Bead autofluor: 16887*; GDH-TPI inh: 21; BoNT-A LC inh2: inconclusive

Results for CCOC(=O)N1CCN(C(=O)COc2ccc(S(=O)(=O)NCc3ccccc3)cc2)CC1 ?
FBA Mtb inh: 3; BoNT F protease: -1; Anthrax LF inh2: -2; Bead autofluor: 17159*; GDH-TPI inh: 0; BoNT-A LC inh2: -1

What do the screens show for `CC(NCc1cc(Br)ccc1OCC(N)=O)C12CC3CC(CC(C3)C1)C2` (stereo unspecified)?
FBA Mtb inh: 2; BoNT F protease: inconclusive; Anthrax LF inh2: -36; Bead autofluor: 21485*; GDH-TPI inh: 2; BoNT-A LC inh2: -68

What do the screens show for `Cc1ccc(-n2ncc3c(=O)n(Cc4cccnc4)cnc32)cc1`?
FBA Mtb inh: 4; BoNT F protease: -3; Anthrax LF inh2: -3; Bead autofluor: 19270*; GDH-TPI inh: 5; BoNT-A LC inh2: 1

How did CCOC(=O)c1ccc(NC(=O)Nc2cc(C)on2)cc1 do in these assays?
FBA Mtb inh: -1; BoNT F protease: 1; Anthrax LF inh2: -3; Bead autofluor: 16267*; GDH-TPI inh: 2; BoNT-A LC inh2: 0
